Records with an inconclusive call do not appear. The source made the active and inactive calls. Rule for the calls, unless noted: active = hit-call score of the fitted dose curve at least 0.9, where 1 is the maximum; inactive = score below 0.9.
Key:
[1] = ACEA_ER_80hr: ACEA Biosciences xCELLigence Real-Time Cell Analysis on Estrogen Receptor Agonism for Proliferation (AID 2282667; active = hit-call score of the fitted dose curve at least 0.9, where 1 is the maximum); conditions: T47D proliferation, impedance (xCELLigence), 80 h
Outline: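 Estrogen-driven proliferation is captured as electrode impedance in T47D cells 80 h after compound addition. Test articles ran at 8 concentrations, 1:4 dilutions from 100 uM final, in two replicate plates.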

[2] = APR_HepG2_CellCycleArrest_24hr: Apredica 24-hour HepG2 Assay for Cell Cycle Arrest (AID 2282905); conditions: imaging, actives raise or lower the signal;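 note: cell cycle arrest scored as ratio of 2N to 4N nuclear DNA content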
Outline: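 HepG2 cells were exposed to compounds at 0.39–200 uM (ten concentrations, duplicate) in 0.5% v/v DMSO for 24 hr. After formaldehyde fixation and Triton permeabilization, Hoechst 33342-stained nuclei were imaged at 20x; DNA content was quantified, with bidirectional fitting against DMSO.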

[3] = APR_HepG2_NuclearSize_24hr: Apredica 24-hour HepG2 Assay for Nuclear Size (AID 2282907); conditions: high-content imaging, actives raise or lower the signal
Outline: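 HepG2 human liver cells were exposed for 24 hr to compounds at 0.39–200 uM (ten concentrations, duplicate) in 0.5% v/v DMSO. They were then formaldehyde-fixed, Triton-permeabilized and Hoechst 33342-stained, and nuclear diameter was imaged at 20x. Bidirectional fits were made against DMSO.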

[4] = APR_HepG2_CellLoss_24hr: Apredica 24-hour HepG2 Assay for Cell Loss (AID 2282908); conditions: high-content imaging
Outline: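 Compounds were tested at 0.39–200 uM in duplicate with 0.5% v/v DMSO final. Cells were then fixed in 3.7% formaldehyde, Hoechst 33342 nuclei were imaged at 20x by HCS, and cell number was fitted bidirectionally against DMSO.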

[5] = APR_HepG2_MicrotubuleCSK_24hr: Apredica 24-hour HepG2 Assay for Microtubule CSK Stabilty (AID 2282909); conditions: HepG2 microtubule cytoskeleton imaging, actives raise or lower the signal
Outline: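 HepG2 cells exposed 24 h to compounds at 0.39–200 uM (duplicate, 0.5% v/v DMSO final), then fixed, permeabilized and immunostained for alpha-tubulin with Hoechst 33342. Cytoskeleton imaged at 20x; bidirectional fit versus DMSO baseline.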

[6] = APR_HepG2_MitoticArrest_24hr: Apredica 24-hour HepG2 Assay for Mitotic Arrest (AID 2282910); conditions: high-content imaging, actives raise or lower the signal
Outline: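 Compounds are dosed onto HepG2 cells across ten concentrations up to 200 uM for 24 hr. Cells are then fixed in 3.7% formaldehyde, permeabilised, and labelled for phospho-histone H3 and nuclei; images are scored by cell cycle analysis and fitted bidirectionally relative to DMSO.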

[7] = APR_HepG2_MitoMembPot_24hr: Apredica 24-hour HepG2 Assay for Mitochondrial Membrane Potential (AID 2282911); conditions: imaging, actives raise or lower the signal
Outline: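 Mitochondrial dye uptake (MitoTracker Red CMXRos, 250 nM, 30 min pre-fixation) in HepG2 after 24 hr compound exposure, 0.39–200 uM; ArrayScan images at 20x, activity fitted in both directions relative to DMSO.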

[8] = APR_HepG2_MitoMass_24hr: Apredica 24-hour HepG2 Assay for Mitochondrial Mass (AID 2282912); conditions: high-content imaging, actives raise or lower the signal
Outline: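 Human HepG2 liver cells were exposed for 24 hr to compounds at 0.39–200 uM (duplicates, 0.5% v/v DMSO final). They were stained live with 250 nM MitoTracker Red CMXRos for 30 min, fixed in 3.7% formaldehyde, and imaged by HCS fluorescence; signals were fitted bidirectionally against DMSO.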

[9] = APR_HepG2_p53Act_24hr: Apredica 24-hour HepG2 Assay for p53 Activation (AID 2282913); conditions: high-content imaging, actives raise or lower the signal;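 note: p53 protein immunofluorescence averaged per cell in HepG2 with Hoechst nuclei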
Outline: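 Following 24 hr dosing of HepG2 at 0.39–200 uM, the cells undergo formaldehyde fixation, Triton permeabilization and multiplexed antibody labeling that includes p53 (Cy5). Signal from the imaging is referenced to DMSO solvent controls.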

[10] = APR_HepG2_CellLoss_72hr: Apredica 72-hour HepG2 Assay for Cell Loss (AID 2282915); conditions: high-content imaging
Outline: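 Cell number comes from Hoechst 33342-labelled nuclei, imaged at 20x after 3.7% formaldehyde fixation. Dosing was 0.39–200 uM, ten concentrations in duplicate, 0.5% DMSO final, for 72 h. Bidirectional fit relative to DMSO baseline.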

[11] = APR_HepG2_P-H2AX_72hr: Apredica 72-hour HepG2 Assay for H2AX Phosphorylation (AID 2282916); conditions: imaging, actives raise or lower the signal;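 note: phospho-histone H2A.x immunostain intensity per cell marking DNA damage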
Outline: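 HepG2 human liver cells were exposed for 72 hr to compounds at 0.39–200 uM (10 concentrations, duplicate per plate) in 0.5% v/v DMSO. Fixed, permeabilized cells were immunolabeled for phospho-histone H2A.x with Hoechst 33342 and imaged by HCS fluorescence; bidirectional fit versus DMSO.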

[12] = APR_HepG2_P-H2AX_24hr: Apredica 24-hour HepG2 Assay for H2AX Phosphorylation (AID 2282920); conditions: high-content imaging, actives raise or lower the signal
Outline: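 Human HepG2 liver cells, treated 24 hr with test chemicals (0.39–200 uM, final DMSO 0.5% v/v), are fixed and co-stained for phospho-H2A.x and c-Jun with Hoechst. Imaged intensity is fitted in both directions against DMSO controls.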

[13] = APR_HepG2_StressKinase_72hr: Apredica 72-hour HepG2 Assay for Stress Kinase (AID 2282921); conditions: HepG2 stress kinase (phospho-c-Jun) imaging, actives raise or lower the signal
Outline: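 Cells were exposed for 72 h to ten concentrations (0.39–200 uM, duplicate) at 0.5% v/v DMSO final, then fixed with 3.7% formaldehyde, permeabilized and immunostained for phospho-c-Jun (Cy3 secondary) with Hoechst nuclear counterstain.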

[14] = APR_HepG2_StressKinase_24hr: Apredica 24-hour HepG2 Assay for Stress Kinase (AID 2282922); conditions: HepG2 stress kinase (phospho-c-Jun) imaging, actives raise or lower the signal
Outline: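 HepG2, 24 hr dosing, 0.39–200 uM in duplicate, 0.5% DMSO; formaldehyde fix (3.7%), 0.5% Triton X-100; anti-phospho-c-Jun + Cy3 secondary, Hoechst counterstain; ArrayScan imaging; bidirectional curve fit vs DMSO baseline.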

[15] = APR_HepG2_p53Act_72hr: Apredica 72-hour HepG2 Assay for p53 Activation (AID 2282923); conditions: high-content imaging, actives raise or lower the signal;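 note: average cellular p53 protein immunofluorescence intensity in HepG2 cells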
Outline: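 Cells were dosed for 72 hr with compounds at 0.39–200 uM in duplicate (final DMSO 0.5% v/v), then fixed in 3.7% formaldehyde, permeabilized with Triton X-100 and immunostained for p53 (Cy5) with Hoechst 33342 nuclear counterstain.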

[16] = APR_HepG2_NuclearSize_72hr: Apredica 72-hour HepG2 Assay for Nuclear Size (AID 2282925); conditions: high-content imaging, actives raise or lower the signal
Outline: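 HepG2; cpd 0.39–200 uM, 10 conc, duplicate; 72 h; DMSO 0.5% v/v; fix 3.7% formaldehyde 30 min RT; Triton permeabilization; Hoechst 2 ug/mL; HCS imaging 20x; nuclear diameter; gain/loss fit vs DMSO.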

[17] = APR_HepG2_MitoMembPot_72hr: Apredica 72-hour HepG2 Assay for Mitochondrial Membrane Potential (AID 2282917); conditions: imaging, actives raise or lower the signal
Outline: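 Membrane potential read by MitoTracker Red CMXRos (250 nM, 30 min, pre-fixation) fluorescence imaging of HepG2 after 72 hr exposure. Ten concentrations, 0.39–200 uM, duplicate wells, 0.5% DMSO; fitted in both directions against DMSO baseline.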

O=S1(=O)OCC2C(CO1)C1(Cl)C(Cl)=C(Cl)C2(Cl)C1(Cl)Cl (configuration not stated)
AC50 [1]: 21.3 nM (active)

CC(C)CBr
outcome [1]: inactive

Oc1ccccc1Br
outcome [1]: inactive

ClC(Cl)=C(c1ccc(Cl)cc1)c1ccccc1Cl
outcome [1]: inactive

CCOC(=O)c1ccccc1N
outcome [1]: inactive

Cc1ccc(C(=O)Cl)cc1
outcome [1]: inactive

C/C(=N\NC(=O)Nc1cc(F)cc(F)c1)c1ncccc1C(=O)O
AC50 [1]: 265 nM (active)

CCCCN(CCCC)N=O
outcome [1]: inactive
outcome [2]: inactive
outcome [3]: inactive
outcome [4]: inactive
outcome [5]: inactive
outcome [6]: inactive
outcome [7]: inactive
outcome [8]: inactive
outcome [9]: inactive
outcome [10]: inactive
outcome [11]: inactive
outcome [12]: inactive
outcome [13]: inactive
outcome [14]: inactive
outcome [15]: inactive
outcome [16]: inactive

c1ccc(OP(Oc2ccccc2)Oc2ccccc2)cc1
outcome [1]: inactive
outcome [2]: inactive
outcome [3]: inactive
outcome [4]: inactive
outcome [5]: inactive
outcome [6]: inactive
outcome [7]: inactive
outcome [8]: inactive
outcome [9]: inactive
outcome [10]: inactive
outcome [11]: inactive
outcome [17]: inactive
outcome [12]: inactive
outcome [13]: inactive
outcome [14]: inactive
outcome [15]: inactive
outcome [16]: inactive

CCOP(=O)(O)C(N)=O
outcome [1]: inactive

CCCCC(CC)COP(=O)(Oc1ccccc1)Oc1ccccc1 (configuration not stated)
outcome [1]: inactive

CC1=C(C(=O)Nc2ccccc2)S(=O)(=O)CCO1
AC50 [1]: 267 nM (active)

CC(C)(C)c1ccccc1OP(=O)(Oc1ccccc1)Oc1ccccc1
outcome [1]: inactive

N#Cc1c(-c2ccc(Cl)cc2)[nH]c(C(F)(F)F)c1Br
outcome [1]: inactive

O=C(O)C(F)(F)OC(F)(F)C(F)(F)OC(F)(F)C(=O)O
outcome [1]: inactive

Nc1ccc(Sc2ccc(N)cc2)cc1
outcome [1]: inactive

CCCCN(CC)C(=O)SCCC
outcome [1]: inactive

[N-]=[N+]=[N-]
outcome [1]: inactive
outcome [2]: inactive
outcome [3]: inactive
outcome [4]: inactive
outcome [5]: inactive
outcome [6]: inactive
outcome [7]: inactive
outcome [8]: inactive
outcome [9]: inactive
outcome [10]: inactive
outcome [11]: inactive
outcome [12]: inactive
outcome [13]: inactive
outcome [14]: inactive
outcome [15]: inactive
outcome [16]: inactive

CO/N=C(/C(=O)OC)c1ccccc1COc1ccccc1C
outcome [1]: inactive

Cn1[nH]nnc1=S
outcome [1]: inactive

CCOP(=S)(OCC)SCSc1ccc(Cl)cc1
outcome [1]: inactive

CC(O)C#N (configuration not stated)
outcome [1]: inactive

CCCCOCCOP(=O)(OCCOCCCC)OCCOCCCC
AC50 [1]: 10500 nM (active)

O=C(O)C(F)(F)C(F)(F)C(=O)O
outcome [1]: inactive

COP(=O)(CCC(=O)NCO)OC
outcome [1]: inactive

O=c1ssc(Cl)c1Cl
outcome [1]: inactive

Cc1c([N+](=O)[O-])cc2c(c1[N+](=O)[O-])C(C)(C)CC2(C)C
outcome [1]: inactive

CCCCOCC1CO1 (configuration not stated)
outcome [1]: inactive

OCC(F)(F)OC(F)(F)C(F)(F)OC(F)(F)C(F)(F)OC(F)(F)CO
AC50 [1]: 976 nM (active)

C=CC(=O)OCC(F)(F)C(F)F
outcome [1]: inactive

Oc1ccc(I)cc1
outcome [1]: inactive

CCN(CC)C1CCCCC1
outcome [1]: inactive

O=NN1CCCC1
outcome [1]: inactive

COP(N)(=S)OC
outcome [1]: inactive

Nc1ccc([N+](=O)[O-])cc1Cl
outcome [1]: inactive

N#Cc1ccc(O)cc1
outcome [1]: inactive
